MEKK3 PB1 HTS – modulators (inhibitors or enhancers) of MEK5 binding to human MEKK3 PB1 domain | Q99759 | bead-based flow cytometry, Alexa488-MEK5 binding to MEKK3; actives lie on both sides; 0 = blocked by unlabeled MEK5, 100 = vehicle | binding response (% of control), % at 10 µM | actives 1.4% (n = 290,000) | AID 1529;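 active means binding response more than 3 SD above or below the average of its plate-row segment, actives on both sides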;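 further: Alexa488 bead fluorescence after subtracting the streptavidin-only scavenger bead signal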
UBC13 inh – blocks human UBC13 polyubiquitin chain formation. actives 0.47% (n = 330,000). P61088. inhibition, % at 20 µM. TR-FRET. AID 485273; in the data active means inhibition above about 45%, passing the limit was not always enough
Target sequence (P61088 whole entry, looked up): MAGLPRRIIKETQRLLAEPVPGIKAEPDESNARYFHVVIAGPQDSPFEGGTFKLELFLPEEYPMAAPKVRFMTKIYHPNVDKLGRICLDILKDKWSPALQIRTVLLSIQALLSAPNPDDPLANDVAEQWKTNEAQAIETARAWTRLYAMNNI
MEKK2 WT-MEK5 – raises or lowers MEK5 binding to wildtype human MEKK2 PB1 domain; actives 1.1% (n = 290,000); binding response (% of control), % at 10 µM; AID 1531; bead flow cytometry, Alexa488-MEK5 binding to MEKK2 WT; actives lie on both sides; Q9Y2U5; in the data active means binding response below about 67% or above about 130%
MEKK2mut PB1 HTS – signal of MEK5 binding to mutant human MEKK2 PB1 domain. actives 0.35% (n = 290,000). percent response, % at 10 µM. bead flow cytometry, Alexa488-MEK5 binding to MEKK2 mutant. AID 1530; in the data active means percent response above about 24%, passing the limit was not always enough
MEKK2wt confirm – raises or lowers MEK5 binding to wildtype human MEKK2, retest | shares compounds with MEKK3 PB1 HTS | bead flow cytometry, Alexa488-MEK5 binding to MEKK2 WT; actives lie on both sides | binding response (% of control), % at 10 µM | actives 2.4% (n = 5,900) | AID 1892; in the data active means binding response below about 16% or above about 210%; inactive means in between
MEKK2mut confirm – signal of MEK5 binding to mutant human MEKK2, retest. percent response, % at 10 µM. AID 1893. bead flow cytometry, Alexa488-MEK5 binding to MEKK2 mutant. shares compounds with MEKK3 PB1 HTS. actives 2% (n = 5,900); in the data active means percent response mostly above about 71%, no sharp cut-off; inactive means mostly below about 38%;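 further: higher means compound restores mutant binding toward wildtype level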
MEKK3 confirm – confirmation of inhibitors of MEK5 binding to human MEKK3. shares compounds with MEKK3 PB1 HTS. bead flow cytometry, Alexa488-MEK5 binding to MEKK3; hits give low values. binding response (% of control), % at 10 µM. actives 1.8% (n = 5,900). AID 1894;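 active means binding response below 72% of control, or above a set upper limit, though filed actives all read lower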;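 further: 100% = DMSO only wells and 0% = binding blocked by excess unlabeled MEK5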
Numbers without * were called inactive; [ ] = dose if it differs, or a comment. This is a sample that favours compounds with a hit; in the whole collection about 2.3% have one here.

How did CCOC(=O)c1c(C)oc2ccc(O)c(CN(C)C)c12 do in these assays?
MEKK3 PB1 HTS: 94.0; UBC13 inh: 5.6; MEKK2 WT-MEK5: 101.0; MEKK2mut PB1 HTS: 3.0

Results for COc1ccc(CCN2C(=O)C(O)=C(C(C)=O)C2c2ccccc2OC)cc1OC (configuration not stated) ?
MEKK3 PB1 HTS: 85.0; UBC13 inh: -7.9; MEKK2 WT-MEK5: 90.0; MEKK2mut PB1 HTS: -4.0

How did Cc1cc(Nc2cccc(C(F)(F)F)c2)n2nc(C)nc2n1 do in these assays?
MEKK3 PB1 HTS: 1.0*[inhibitor]; UBC13 inh: 0.6; MEKK2 WT-MEK5: 0.0*[inhibitor]; MEKK2mut PB1 HTS: -65.0; MEKK2wt confirm: 106.0; MEKK2mut confirm: 9.0; MEKK3 confirm: 108.0

Results for COc1ccccc1NC(=O)CSCC(=O)N1c2ccccc2CCc2ccccc21 ?
MEKK3 PB1 HTS: 103.0; UBC13 inh: 8.6; MEKK2 WT-MEK5: 102.0; MEKK2mut PB1 HTS: 1.0

How did O=C(COC(=O)Cc1cccs1)NCc1ccc(F)cc1 do in these assays?
MEKK3 PB1 HTS: 102.0; UBC13 inh: -2.9; MEKK2 WT-MEK5: 104.0; MEKK2mut PB1 HTS: 3.0

Results for Cc1ccc2c(=O)n3c(nc2c1)C(Cc1ccccc1)NC(=O)c1ccc(Cl)cc1-3 (configuration not stated) ?
UBC13 inh: 8.1

How did c1ccc(N2CCN(c3nc4ccccc4[nH]3)CC2)nc1 do in these assays?
MEKK3 PB1 HTS: 74.0*[inhibitor]; UBC13 inh: 17.2; MEKK2 WT-MEK5: 84.0; MEKK2mut PB1 HTS: -4.0; MEKK2wt confirm: 94.0; MEKK2mut confirm: -6.0; MEKK3 confirm: 93.0

Results for N#Cc1c(C(F)(F)F)cc(-c2ccccc2)[nH]c1=O ?
MEKK3 PB1 HTS: 127.0*; UBC13 inh: 9.0; MEKK2 WT-MEK5: 122.0; MEKK2mut PB1 HTS: 4.0; MEKK2wt confirm: 106.0; MEKK2mut confirm: 5.0; MEKK3 confirm: 107.0

What do the screens show for `CCOC(=O)C1(CCOc2ccccc2)CCN(Cc2ccc(OCC)c(CO)c2)CC1`?
MEKK3 PB1 HTS: 109.0; MEKK2 WT-MEK5: 127.0; MEKK2mut PB1 HTS: 12.0

Results for N=C(N)SCc1cn(-c2ccccc2)nc1-c1ccc(Br)cc1 ?
MEKK3 PB1 HTS: 115.0; MEKK2 WT-MEK5: 256.0*; MEKK2mut PB1 HTS: 107.0*; MEKK2wt confirm: 265.0*; MEKK2mut confirm: 105.0*; MEKK3 confirm: 113.0

Results for Cc1nnc(SCC(=O)NCc2ccccc2)n1-c1ccccc1 ?
MEKK3 PB1 HTS: 103.0; UBC13 inh: -4.3; MEKK2 WT-MEK5: 101.0; MEKK2mut PB1 HTS: -1.0

What do the screens show for `CO/N=C/c1ccc(Oc2ccc(C)cc2)nc1`?
MEKK3 PB1 HTS: 111.0; UBC13 inh: -1.1; MEKK2 WT-MEK5: 114.0; MEKK2mut PB1 HTS: 26.0*; MEKK2wt confirm: 98.0; MEKK2mut confirm: -3.0; MEKK3 confirm: 100.0

What do the screens show for `Oc1ccc(-c2cnc3ccccc3n2)cc1`?
UBC13 inh: 4.8

What do the screens show for `COc1cc(CC(=O)OCC(=O)NCCc2ccc(S(N)(=O)=O)cc2)cc(OC)c1OC`?
UBC13 inh: 6.1

Results for CCC(C)NC(=O)C(=O)NCc1ccncc1 (configuration not stated) ?
MEKK3 PB1 HTS: 81.0*[inhibitor]; UBC13 inh: -3.7; MEKK2 WT-MEK5: 86.0; MEKK2mut PB1 HTS: -6.0; MEKK2wt confirm: 82.0; MEKK2mut confirm: -15.0; MEKK3 confirm: 93.0

How did CCN(CC)CCC(c1ccc2c(c1)OCO2)c1c(O)cc(OC)cc1OC (configuration not stated) do in these assays?
MEKK3 PB1 HTS: 119.0; UBC13 inh: 14.2; MEKK2 WT-MEK5: 150.0*; MEKK2mut PB1 HTS: 12.0; MEKK2wt confirm: 116.0; MEKK2mut confirm: 3.0; MEKK3 confirm: 105.0

How did COc1ccc(CCNC(=O)CSc2ncc(C(=O)Nc3ccccc3)c(=O)n2C)cc1 do in these assays?
UBC13 inh: 35.8

What do the screens show for `O=C(Nc1ccc(OC(F)F)c(Cl)c1)c1cccc(OC(F)F)c1`?
MEKK3 PB1 HTS: 106.0; UBC13 inh: 2.5; MEKK2 WT-MEK5: 151.0*; MEKK2mut PB1 HTS: 27.0; MEKK2wt confirm: 113.0; MEKK2mut confirm: 6.0; MEKK3 confirm: 107.0

How did CCn1c(/N=C/c2ccccc2NS(=O)(=O)c2ccc(C)cc2)nc2ccccc21 do in these assays?
MEKK3 PB1 HTS: 137.0*; MEKK2 WT-MEK5: 104.0; MEKK2mut PB1 HTS: 0.0; MEKK2wt confirm: 100.0; MEKK2mut confirm: 1.0; MEKK3 confirm: 104.0

How did CCN(CC)c1ccc2c(C)c(Cl)c(=O)oc2c1 do in these assays?
MEKK3 PB1 HTS: 101.0; UBC13 inh: 11.1; MEKK2 WT-MEK5: 100.0; MEKK2mut PB1 HTS: -2.0

What do the screens show for `C#CCOCCOCCOCCNc1nc(N2CCN(C(=O)[C@H](CCC(=O)O)n3cc(C(N)CO)nn3)CC2)nc(N2CCN(C(=O)[C@H](Cc3cc4ccccc4[nH]3)n3cc(C(N)[C@H](C)CC)nn3)CC2)n1` (some centres not stated)?
MEKK3 PB1 HTS: 103.0; UBC13 inh: 25.4; MEKK2 WT-MEK5: 156.0*; MEKK2mut PB1 HTS: 27.0; MEKK2wt confirm: 275.0*; MEKK2mut confirm: 110.0*; MEKK3 confirm: 114.0

How did CCN(CC)S(=O)(=O)c1ccc(OC)c(NC(=O)C(C)Oc2ccc3c(C)cc(=O)oc3c2)c1 (configuration not stated) do in these assays?
MEKK3 PB1 HTS: 145.0*; UBC13 inh: -10.3; MEKK2 WT-MEK5: 107.0; MEKK2mut PB1 HTS: 0.0; MEKK2wt confirm: 103.0; MEKK2mut confirm: 3.0; MEKK3 confirm: 105.0

How did CCN(C(=O)CSc1nnc(SC)s1)c1c(N)n(Cc2ccccc2)c(=O)[nH]c1=O do in these assays?
UBC13 inh: -8.7

How did O=C(CN1C(=O)c2cccc3cccc(c23)C1=O)NCCN1CCOCC1 do in these assays?
MEKK3 PB1 HTS: 87.0; UBC13 inh: -4.9; MEKK2 WT-MEK5: 86.0; MEKK2mut PB1 HTS: -8.0

Results for COc1cccc(CNc2cc(C)ccn2)c1O ?
MEKK3 PB1 HTS: 100.0; UBC13 inh: 10.3; MEKK2 WT-MEK5: 100.0; MEKK2mut PB1 HTS: 27.0*; MEKK2wt confirm: 97.0; MEKK2mut confirm: -10.0; MEKK3 confirm: 98.0

What do the screens show for `N#Cc1c2nc3ccccc3nc2n2cc(NC(=O)c3ccc(F)cc3)ccc12`?
MEKK3 PB1 HTS: 56.0*[inhibitor]; MEKK2 WT-MEK5: -1.0*[inhibitor]; MEKK2mut PB1 HTS: -5.0; MEKK2wt confirm: 94.0; MEKK2mut confirm: 8.0; MEKK3 confirm: 88.0

What do the screens show for `CCCCCc1cc(=O)oc2c(C(CCN3CCCC(C)C3)c3ccc4c(c3)OCO4)c(OC)cc(OC)c12` (configuration not stated)?
MEKK3 PB1 HTS: 122.0*; UBC13 inh: -8.2; MEKK2 WT-MEK5: 302.0*; MEKK2mut PB1 HTS: 74.0*; MEKK2wt confirm: 270.0*; MEKK2mut confirm: 109.0*; MEKK3 confirm: 118.0

Source: PubChem (several laboratories)
